Composite z-score and z-score data for four compounds are collected here from PubChem BioAssay.

Experiment [1] deals with Wnt5a (protein binding on small-molecule microarray). Description: small molecules binding Wnt5a protein – biophysical, small-molecule microarray, 635/667 nm fluorescence, primary screen (AID 1142).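 Note: fluorescence read at 667 nm with signal to noise per printed feature.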 As to conditions: 635 nm fluorescence, higher = more signal.
The nature of experiment [2]: ATP-based viability of Huh7 replicon cells – cell-based, CellTiter-Glo luminescence, basal, 48 h, cytotoxicity control for HCV replication inhibitor project, primary screen (AID 1143).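 Note: Huh7 hepatoma cells carrying a hepatitis C replication reporter with no stimulus; test concentration not given here.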 To be noted: higher = more signal, called active from +8 up or from −8 down.
The nature of experiment [3]: basal CRE-LacZ reporter activity in PC12 – cell-based, unstimulated, primary screen (AID 1145). As to conditions: no forskolin, luminescence, 4.5 h, higher = more signal, called active from +8 up or from −8 down.
Experiment [4] is described as follows: forskolin-driven CRE-LacZ activity in PC12 – cell-based, CRE-LacZ reporter, forskolin-stimulated, primary screen (AID 1146).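 Note: PC12 cells with 6xCRE LacZ reporter stimulated by forskolin 10 µM; beta-galactosidase reporter signal reflecting CREB driven transcription.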 To be noted: luminescence, 4.5 h, higher = more signal, called active from +8 up or from −8 down.
Experiment [5] concerns the target Streptavidin (Streptomyces avidinii) (UniProt P22629). Description: compounds binding control protein streptavidin – biophysical, small-molecule microarray, 635/667 nm fluorescence, artefact control for SMM compound annotation, primary screen (AID 1147).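 Note: signal reflects streptavidin binding to arrayed compounds as a control protein.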 To be noted: higher = more signal.
A short description of experiment [6]: probe aInhba binding on compound microarray – biochemical, small-molecule microarray, 635/667 nm fluorescence, primary screen (AID 1148).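 Note: score merges 667nm spot fluorescence with signal-to-noise for antibody binding to printed compounds.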 To be noted: higher = more signal.
The target in experiment [7] is Torsin-1A (Homo sapiens) (UniProt O14656). Description: TOR1A wild-type binding on microarray – cell lysate, small-molecule microarray, lysate, 635/667 nm, primary screen (AID 1149). As to conditions: COS7 hTOR1A-WT lysate, 635 nm fluorescence, higher = more signal.
For experiment [8] the target is unchanged. Kind of experiment: torsin A mutant lysate binding on microarrays – cell lysate, small-molecule microarray, COS7 lysate, 635/667 nm fluorescence, primary screen (AID 1150).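 Note: score pools 667 nm emission and signal to noise measuring lysate protein binding.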 To be noted: COS7 hTOR1A mutant lysate, 635 nm fluorescence, higher = more signal.
Experiment [9] relates to Sonic hedgehog protein (Shh). Kind of experiment: Sonic hedgehog microarray binding compounds – biochemical, small-molecule microarray, 635/667 nm fluorescence, primary screen (AID 1151).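 Note: Shh protein binding to compounds spotted on small-molecule microarray slides; score combines spot fluorescence intensity with signal-to-noise across triplicate slides.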 As to conditions: 635 nm fluorescence, higher = more signal.
A short description of experiment [10]: optical density shifts of acrAB sulA E. coli – strain DRC41, OD650, 48 h, E. coli filamentation inducer project, primary screen (AID 1152).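 Note: E. coli MC1000 strain DRC41 lacking acrAB efflux pump and sulA.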 As to conditions: higher = more signal, called active from +8 up or from −8 down.
Experiment [11] is described as follows: probe aLefty1 binding on compound microarray – biochemical, small-molecule microarray, 635/667 nm fluorescence, primary screen (AID 1153).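 Note: score merges spot fluorescence with signal-to-noise ratio from the scanned slide images.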 To be noted: higher = more signal.
The nature of experiment [12]: plasmodial surface anion channel blockers, osmotic lysis – cell-based, P. falciparum Indochina, OD700, 1 h, primary screen (AID 1154). As to conditions: P. falciparum Indochina infected RBC osmotic lysis, higher = more signal, called active from +8 up or from −8 down.
Experiment [13] is described as follows: plasmodial surface anion channel blockers, osmotic lysis – cell-based, P. falciparum Indochina, OD700, 2 h, primary screen (AID 1155).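 Note: lysis reports solute entry through the parasite surface anion channel PSAC.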 To be noted: P. falciparum Indochina infected erythrocytes, higher = more signal, called active from +8 up or from −8 down.
A short description of experiment [14]: changes in parasitized red cell lysis, either direction – P. falciparum Indochina, OD700, 3 h, PSAC antagonist project, primary screen (AID 1156). As to conditions: P. falciparum-infected erythrocytes, osmotic lysis, higher = more signal, called active from +8 up or from −8 down.
The nature of experiment [15]: plasmodial surface anion channel blockers, osmotic lysis – cell-based, P. falciparum Indochina, OD700, 18 h, primary screen (AID 1157). To be noted: P. falciparum Indochina infected erythrocytes, osmotic lysis OD700, 18 h; higher = more signal, called active from +8 up or from −8 down.
Experiment [16] can be described thus: S6 kinase pathway phospho-S6 level changes – cell-based, A549, cytoblot, luminescence, serum-stimulated, primary screen (AID 1158).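 Note: serum-stimulated A549 lung adenocarcinoma cells; signal is phosphorylated S6 detected by cytoblot immunostaining with HRP secondary.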 As to conditions: 5 h, higher = more signal.
Experiment [17] has as its target NADPH oxidase 2 (Homo sapiens) (UniProt P04839). Kind of experiment: compounds shifting NOX2 Amplex Red fluorescence – cell-based, HEK293-NOX2, PMA-stimulated, NOX inhibitor project, primary screen (AID 1159). Note: test concentration not given here. To be noted: 45 min, higher = more signal, called active from +8 up or from −8 down.
Experiment [18] addresses NADPH oxidase 4 (Homo sapiens) (UniProt Q9NPH5). Description: compounds shifting NOX4 Amplex Red fluorescence – cell-based, HEK293-NOX4, tetracycline-induced, NOX inhibitor project, primary screen (AID 1160). As to conditions: HEK293-NOX4, Amplex Red H2O2 fluorescence, 45 min; higher = more signal, called active from +8 up or from −8 down.
Experiment [19] addresses NADPH oxidase 5 (Homo sapiens) (UniProt Q96PH1). Description: compounds shifting NOX5 Amplex Red fluorescence – cell-based, HEK293-NOX5, NOX inhibitor project, primary screen (AID 1161). As to conditions: HEK293-NOX5, ionomycin, 45 min, higher = more signal.
Experiment [20] in a line: compound effects on lung adenocarcinoma cell viability – A549, calcein-AM fluorescence, 48 h, basal, profiling panel (AID 1162). Note: test concentration not given here. To be noted: higher = more signal.

Active and inactive are the calls of the source.

Chain of NADPH oxidase 5 (Homo sapiens) (Q96PH1 whole entry, looked up): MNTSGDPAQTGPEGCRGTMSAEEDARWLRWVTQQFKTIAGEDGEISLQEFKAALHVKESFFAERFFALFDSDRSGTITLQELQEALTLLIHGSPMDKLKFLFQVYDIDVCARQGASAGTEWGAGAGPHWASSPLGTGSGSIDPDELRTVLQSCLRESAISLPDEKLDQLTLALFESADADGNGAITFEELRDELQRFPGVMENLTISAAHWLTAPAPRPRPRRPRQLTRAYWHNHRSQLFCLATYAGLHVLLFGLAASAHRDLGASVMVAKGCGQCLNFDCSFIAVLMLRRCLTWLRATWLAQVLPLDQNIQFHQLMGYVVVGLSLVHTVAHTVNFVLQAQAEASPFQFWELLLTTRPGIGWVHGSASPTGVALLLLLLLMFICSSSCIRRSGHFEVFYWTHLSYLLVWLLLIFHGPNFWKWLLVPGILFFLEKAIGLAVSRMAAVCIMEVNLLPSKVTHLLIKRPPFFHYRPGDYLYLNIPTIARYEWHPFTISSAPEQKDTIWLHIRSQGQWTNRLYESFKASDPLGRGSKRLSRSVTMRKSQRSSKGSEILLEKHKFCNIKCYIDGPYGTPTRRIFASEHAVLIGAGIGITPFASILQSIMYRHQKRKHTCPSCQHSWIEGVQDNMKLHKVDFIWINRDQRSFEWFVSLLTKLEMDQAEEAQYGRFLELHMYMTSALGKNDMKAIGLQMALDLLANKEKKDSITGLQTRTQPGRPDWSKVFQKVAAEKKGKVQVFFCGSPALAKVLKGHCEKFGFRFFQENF
Chain of Torsin-1A (Homo sapiens) (O14656 whole entry, looked up): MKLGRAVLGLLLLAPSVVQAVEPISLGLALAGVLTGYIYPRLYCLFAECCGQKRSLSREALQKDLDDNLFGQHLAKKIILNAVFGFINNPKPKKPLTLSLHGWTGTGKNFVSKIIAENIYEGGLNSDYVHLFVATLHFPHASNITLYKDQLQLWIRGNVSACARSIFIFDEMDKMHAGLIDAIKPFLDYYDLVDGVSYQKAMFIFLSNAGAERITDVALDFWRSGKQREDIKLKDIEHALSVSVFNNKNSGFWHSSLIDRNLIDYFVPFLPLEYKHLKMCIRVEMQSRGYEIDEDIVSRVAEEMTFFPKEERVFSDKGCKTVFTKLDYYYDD
Chain of NADPH oxidase 4 (Homo sapiens) (Q9NPH5 whole entry, looked up): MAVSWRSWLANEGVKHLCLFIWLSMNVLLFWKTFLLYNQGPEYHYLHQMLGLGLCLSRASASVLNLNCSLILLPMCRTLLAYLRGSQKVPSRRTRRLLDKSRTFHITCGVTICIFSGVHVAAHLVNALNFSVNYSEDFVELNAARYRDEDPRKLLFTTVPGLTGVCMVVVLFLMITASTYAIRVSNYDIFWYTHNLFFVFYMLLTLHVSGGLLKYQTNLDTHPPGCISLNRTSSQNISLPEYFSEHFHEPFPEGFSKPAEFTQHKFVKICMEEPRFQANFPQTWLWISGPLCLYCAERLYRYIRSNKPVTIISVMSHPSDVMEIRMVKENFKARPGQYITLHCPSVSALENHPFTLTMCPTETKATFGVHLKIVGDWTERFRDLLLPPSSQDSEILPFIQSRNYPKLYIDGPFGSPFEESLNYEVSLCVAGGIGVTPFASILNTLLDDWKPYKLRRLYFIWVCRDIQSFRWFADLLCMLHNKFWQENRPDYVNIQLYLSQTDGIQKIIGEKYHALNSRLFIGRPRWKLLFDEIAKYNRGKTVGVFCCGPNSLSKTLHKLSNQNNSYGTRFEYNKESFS
Chain of Streptavidin (Streptomyces avidinii) (P22629 whole entry, looked up): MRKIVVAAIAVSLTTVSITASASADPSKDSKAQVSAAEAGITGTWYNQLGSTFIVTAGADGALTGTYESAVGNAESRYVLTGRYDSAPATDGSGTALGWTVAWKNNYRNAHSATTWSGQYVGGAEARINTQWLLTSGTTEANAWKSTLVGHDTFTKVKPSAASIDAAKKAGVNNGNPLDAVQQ
Chain of NADPH oxidase 2 (Homo sapiens) (P04839 whole entry, looked up): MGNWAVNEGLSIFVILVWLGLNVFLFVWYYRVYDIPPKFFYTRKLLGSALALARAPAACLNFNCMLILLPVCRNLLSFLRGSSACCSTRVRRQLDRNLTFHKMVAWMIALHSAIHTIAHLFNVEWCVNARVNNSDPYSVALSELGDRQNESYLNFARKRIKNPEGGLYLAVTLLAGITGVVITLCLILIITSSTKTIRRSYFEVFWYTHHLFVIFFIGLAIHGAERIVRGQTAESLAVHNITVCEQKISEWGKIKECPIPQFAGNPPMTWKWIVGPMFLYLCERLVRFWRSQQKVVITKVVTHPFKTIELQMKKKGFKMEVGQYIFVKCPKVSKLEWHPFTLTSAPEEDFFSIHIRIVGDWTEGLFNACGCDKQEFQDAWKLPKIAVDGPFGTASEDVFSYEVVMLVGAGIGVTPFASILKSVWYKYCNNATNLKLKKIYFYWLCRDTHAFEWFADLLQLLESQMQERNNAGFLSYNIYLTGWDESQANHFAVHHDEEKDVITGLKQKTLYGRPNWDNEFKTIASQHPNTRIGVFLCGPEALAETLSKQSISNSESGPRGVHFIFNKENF

Take `O=C1c2ccccc2[C@](Cc2ccccc2I)(C(=O)O)[C@H](c2ccc(CO)cc2)N1Cc1ccccc1Cl`: the composite z-score in experiment [1] turned out to be 0.0716; in experiment [5], 0.414; in [6], 0.112; in experiment [7], 0.252; in experiment [8], 1.01; in [9] it was 0.0948. In addition, in [11], the composite z-score stood at 0.122. Moreover, the z-score was -1.86 (inactive) in [2]; -0.0888 (inactive) in experiment [3]; -0.873 (inactive) in experiment [4]; 1.76 (inactive) in [10]; 4.07 (inactive) in experiment [12]; -0.442 (inactive) in experiment [13]. The z-score in [14] is 0.477 (inactive); in experiment [15], -1.07 (inactive); in [16] it was 1.21; in [17], 1.35 (inactive); in experiment [18], 0.57 (inactive); in experiment [19] it was 2.39. Besides, the z-score in [20] is 1.32.
With `CC(C)[Si](C#C[Si](C(C)C)(C(C)C)C(C)C)(O[C@H](C)c1cn([C@H](C)c2ccccc2)nn1)C(C)C`, the composite z-score in experiment [1] was 0.0985; in experiment [5], 0.434; in experiment [6], -0.0209; in [7], 0.144; in [8], 0.477; in [9], 1.14. In [11], this compound came in with a composite z-score of 0.241. Besides, the z-score in experiment [2] is -1.48 (inactive); in [3], -0.332 (inactive); in experiment [4], -1.59 (inactive); in experiment [10], 2.49 (inactive); in experiment [12] it was 0.792 (inactive); in [13], -0.533 (inactive). For the same compound, the z-score is -0.926 (inactive) in [14]; -1.01 (inactive) in experiment [15]; 0.728 in experiment [16]; 0.586 (inactive) in experiment [17]; 0.587 (inactive) in experiment [18]; 0.265 in experiment [19]. Further, the z-score in experiment [20] is 2.27.
As for `O=C(NC1CC1)[C@@H]1c2ccccc2C(=O)N(Cc2ccccc2C(F)(F)F)[C@H]1c1ccc(CO)cc1`, the composite z-score in [1] was 0.312; in experiment [5] it was -0.47; in experiment [6] it was 0.0439; in experiment [7], 0.504; in experiment [8], 0.723; in [9], 0.732. The compound further displayed a composite z-score in experiment [11] of 0.106. The z-score was -0.568 (inactive) in [2]; -0.0512 (inactive) in experiment [3]; -1.37 (inactive) in [4]; 1.48 (inactive) in [10]; 2.17 (inactive) in experiment [12]; 0.721 (inactive) in experiment [13]. Also, the z-score in [14] was -0.335 (inactive); in experiment [15], 0.106 (inactive); in experiment [16], 0.152; in experiment [17], 0.583 (inactive); in [18], 0.647 (inactive); in experiment [19], 1.26. Moreover, the z-score in experiment [20] was 1.88.
With `COCCCN1C(=O)[C@@]2(Cc3ccccc31)c1ccccc1C(=O)N(Cc1ccccc1Cl)[C@H]2c1ccc(CO)cc1`, the composite z-score in experiment [1] is 0; in [5], -0.733; in experiment [6], -0.108; in experiment [7] it was -0.471; in [8] it was 0.0439; in experiment [9], 0.0161. The compound further gave a composite z-score in experiment [11] of 0.0053. In addition, the z-score is -1.33 (inactive) in experiment [2]; -0.179 (inactive) in experiment [3]; -0.415 (inactive) in experiment [4]; 3.46 (inactive) in [10]; 0.399 (inactive) in experiment [12]; -0.277 (inactive) in [13]. In addition, the z-score in experiment [14] was -0.992 (inactive); in [15], -0.85 (inactive); in experiment [16], 1.34; in experiment [17], -2.48 (inactive); in experiment [18], 0.163 (inactive); in experiment [19] it was 1.65. In addition, the z-score in experiment [20] is 1.54.
